Laboratory results as given in PubChem BioAssay (Tox21).
Values joined by “and” are separate entries in the source; they are usually repeats but may differ in a detail not shown here. Identical values can stand only once. Active and inactive are the calls of the source. Where a call stands in place of a potency, no number is given. Calls follow the shape of the dose curve; as a rule, active = well fitted curve in the direction sought with a large enough effect in the repeat runs; inconclusive = weak or mixed curves; inactive = flat fitted curve, though single readings scatter.

Assay: qHTS assay to test for compound auto fluorescence at 590 nm (red) in HEK293 cells (AID 720679)
Details: red autofluorescence 540/590 nm; series mostly up to 91.3 µM
How it was run: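 Red channel, Ex/Em 540/590nm; signal expressed as equivalency to Rose Bengal sodium. HEK293, 2,000 cells/well, 10% dialyzed FBS; 23 nL compound pinned after 4-5 hr attachment; overnight 37C/5% CO2 before reading.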

Structure (SMILES) | Potency | fluorescence, % of fluorescent control
Nc1ncn([C@@H]2O[C@H](CO)[C@@H](O)[C@H]2O)c(=O)n1 | inactive | –
OC1CCCCCCCCCCC1 | inactive | –
O=CCc1ccccc1 | inactive | –
Nc1ccc(Cl)cc1Cl | inactive | –
COC(=O)c1ccccc1 | inactive | –
CCC(C)(O)CCCC(C)C (centres undefined) | inactive | –
Cc1ncc[nH]1 | inactive | –
CC(C)OC=O | inactive | –
c1ccc2c(c1)c1cccc3ccc4cccc2c4c31 | inactive | –
Brc1cc(Oc2cc(Br)c(Br)c(Br)c2Br)c(Br)c(Br)c1Br | inactive | –
CCCCC(CC)COC(=O)c1ccc(N(C)C)cc1 (centres undefined) | inactive | –
CC(=O)CC/C=C(\C)CCC=C(C)C | inactive | –
O=C1c2cccc(O)c2C(=O)c2c(O)cccc21 | inactive | –
CN(C)c1nc(N(C)C)nc(N(C)C)n1 | – | 0.0163% [at 18.6 µM] (inactive) and 0.505% [at 3.72 µM] (inactive)
O=C=Nc1ccc(Cc2ccc(N=C=O)cc2)cc1 | inactive | –
CCCCOCCOCCO | inactive | –
CC(=O)Oc1ccccc1C(=O)Nc1ncc([N+](=O)[O-])s1 | inactive | –
CN(C)CCN(Cc1cccs1)c1ccccn1 | inactive | –
CCOCCOCCO | inactive | –
CC(C)Oc1ccc2c(=O)c(-c3ccccc3)coc2c1 | inactive | –

Structure (SMILES) | Potency | fluorescence, % of fluorescent control
CC(C)=CCCC(C)CCO (centres undefined) | inactive | –
O=S(=O)(O)c1ccc(O)cc1 | inactive | –
Nc1ncnc2nc[nH]c12 | inactive | –
CC(CCC(=O)O)(c1ccc(O)cc1)c1ccc(O)cc1 | inactive | –
O=C(Nc1ccc(Cl)cc1)Nc1ccc(Cl)c(Cl)c1 | inactive | –
O=CCCCC=O | inactive | –
c1ccc2c(c1)Oc1ccccc1S2 | inactive | –
CCCCCCCCCCCO | inactive | –
CC(C)=CCC/C(C)=C\CO | inactive | –
C[C@]12CCC(=O)C=C1CC[C@@H]1[C@@H]2C(=O)C[C@@]2(C)[C@H]1CC[C@]2(O)C(=O)CO | inactive | –
COc1ccc(C(=O)CC(=O)c2ccc(C(C)(C)C)cc2)cc1 | inactive | –
Cc1ccc(C)c(O)c1C | inactive | –
CCC(C)OC(=O)c1ccc(O)cc1 (centres undefined) | inactive | –
C[Si](C)(C)O[Si](C)(C)C | inactive | –
CC(C)OB(OC(C)C)OC(C)C | inactive | –
CCCCC(CC)COP(=O)(OCC(CC)CCCC)OCC(CC)CCCC (centres undefined) | inactive | –
CCC(C)CO (centres undefined) | inactive | –
O=C(Nc1ccc([N+](=O)[O-])cc1Cl)c1cc(Cl)ccc1O | inactive | –
Cc1c(OCC(F)(F)F)ccnc1CS(=O)c1nc2ccccc2[nH]1 (centres undefined) | inactive | –
